GluA2 TARP mod: modulators of GluA2-stargazin AMPA receptor complexes, primary screen, cell-based, membrane potential dye. Voltage-dependent calcium channel gamma-2 subunit (Mus musculus) + Glutamate receptor 2 …. actives 3.5% (n = 40,000). calls only at 30 µM. HEK293 GluA2+stargazin, membrane potential dye (FDSS), glutamate EC50; hits were called plate by plate, in both directions;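 active = any of four per-well response measures lying three or more SD from its plate-wide compound average, in either direction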
Target sequence (O88602 whole entry, looked up): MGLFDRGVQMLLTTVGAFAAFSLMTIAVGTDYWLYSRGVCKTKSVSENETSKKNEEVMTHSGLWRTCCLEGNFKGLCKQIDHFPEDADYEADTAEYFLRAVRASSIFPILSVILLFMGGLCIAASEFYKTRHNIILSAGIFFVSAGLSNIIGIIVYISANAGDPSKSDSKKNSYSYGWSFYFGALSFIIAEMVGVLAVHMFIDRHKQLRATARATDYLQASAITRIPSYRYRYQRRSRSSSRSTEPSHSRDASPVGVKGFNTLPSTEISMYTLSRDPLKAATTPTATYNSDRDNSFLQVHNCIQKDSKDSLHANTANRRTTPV
Target sequence (P19491 whole entry, looked up): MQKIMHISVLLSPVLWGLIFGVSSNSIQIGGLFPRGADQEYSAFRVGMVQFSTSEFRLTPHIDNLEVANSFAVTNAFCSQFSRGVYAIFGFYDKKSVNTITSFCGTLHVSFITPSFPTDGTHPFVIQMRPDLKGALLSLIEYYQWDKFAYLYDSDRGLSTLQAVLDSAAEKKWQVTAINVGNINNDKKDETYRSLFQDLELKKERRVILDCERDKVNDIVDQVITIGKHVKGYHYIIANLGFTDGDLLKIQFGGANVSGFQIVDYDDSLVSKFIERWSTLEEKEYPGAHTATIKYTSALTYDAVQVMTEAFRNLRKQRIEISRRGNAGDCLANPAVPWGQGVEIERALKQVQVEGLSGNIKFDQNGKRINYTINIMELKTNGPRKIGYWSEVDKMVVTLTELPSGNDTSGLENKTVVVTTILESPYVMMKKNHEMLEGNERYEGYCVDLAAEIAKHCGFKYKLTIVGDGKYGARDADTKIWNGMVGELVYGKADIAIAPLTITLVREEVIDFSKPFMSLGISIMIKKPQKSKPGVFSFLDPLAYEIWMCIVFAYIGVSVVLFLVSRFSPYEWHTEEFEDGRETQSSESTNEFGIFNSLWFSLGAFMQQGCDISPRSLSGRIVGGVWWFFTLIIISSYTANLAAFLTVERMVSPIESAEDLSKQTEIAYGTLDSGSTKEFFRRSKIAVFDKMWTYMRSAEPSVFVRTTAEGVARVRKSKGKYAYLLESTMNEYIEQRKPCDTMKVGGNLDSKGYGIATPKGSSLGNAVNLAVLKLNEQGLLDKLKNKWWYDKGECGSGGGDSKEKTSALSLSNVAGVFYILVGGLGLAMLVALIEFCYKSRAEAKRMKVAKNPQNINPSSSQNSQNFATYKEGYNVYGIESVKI
GIRK2 activator: activators of NPY4-receptor-primed GIRK2 channels, summary, cell-based, HEK293, thallium flux; G protein-activated inward rectifier potassium channel 2 (Homo sapiens), P48051; HEK293 GIRK2/NPY4 cells, thallium flux fluorescence; activation (% efficacy), % for hits at 37.5 µM; 34,000 tested, under 10 active;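 active = primary screen hit, no activity in plain HEK293 cells, and in GIRK2-only cells above 5% efficacy rising with concentration; inactive = the rest, including fluorescent compounds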;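 also: efficacy is normalized control-subtracted fluorescence 15 s after thallium addition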
An asterisk follows results filed as active; i = inactive; . = no result shown; + = active, no number. The full list was thinned out, with hits kept by preference.

SMILES	GluA2 TARP mod	GIRK2 activator
CC(=O)Cc1nsc(NC(=O)c2cc(-c3ccc([N+](=O)[O-])cc3)oc2C)n1	+	i
O=C(CCCS(=O)(=O)c1ccccc1)Nc1ccc([N+](=O)[O-])cc1	i	i
O=C(Nc1nnc(-c2cccs2)o1)c1cc(Cl)ccc1Cl	i	.
Cc1ccc(S(=O)(=O)NCCn2nc(-c3ccc(Cl)cc3)ccc2=O)cc1C	i	.
COc1ccccc1-c1cnn2c(NCCc3ccccc3)cc(C)nc12	+	i
COc1ccccc1NC(=O)C(=O)NCc1nnc(C)o1	i	i
O=C(Nc1nc(-c2cccnc2)cs1)C1CCCN1S(=O)(=O)c1cccs1 (centres undefined)	i	.
O=S(=O)(c1cccs1)N1CCN(Cc2nnnn2-c2ccc(F)cc2)CC1	+	i
O=C(NCCS(=O)(=O)N1CCN(c2ccccn2)CC1)c1cccs1	i	i
CN(C)CCNc1cc(C(C)(C)C)nc2c(-c3ccccc3)cnn12	+	i
Cc1ccc(OCC(=O)N2CCN(c3ccc4nncn4n3)CC2)cc1C	i	i
O=C(CN1CCC(c2nnc(-c3ccco3)o2)CC1)Nc1cccc(Cl)c1Cl	i	i
O=C(Cn1cnc(-c2cccs2)cc1=O)NCCOc1ccc(-c2ccco2)nn1	+	i
COc1ccc(S(=O)(=O)NCC(C)(O)C2CC2)cc1Cl (centres undefined)	i	i
CCOc1ccccc1NC(=O)c1ccc(=O)n(Cc2ccccc2Cl)c1	+	i
CC(=O)c1ccc(NC(=O)CSc2ncc(S(=O)(=O)c3ccc(Cl)s3)c(N)n2)cc1	i	i
CN(C)C(CNC(=O)C1(c2ccccc2)CCOCC1)c1ccsc1 (centres undefined)	i	i
N=c1c(C(=O)NC2CCCC2)cc2c(=O)n3ccccc3nc2n1C1CCCC1	+	i
O=C(NCCCn1cccc1)c1ccccc1C(F)(F)F	i	i
O=C(/C=C/c1ccccc1)NC1CCCC(O)C1 (centres undefined)	i	i
CS(=O)(=O)c1cccc(S(=O)(=O)Nc2ccc([N+](=O)[O-])cc2)c1	.	i
CC(C)c1nnc(C2CCN(S(=O)(=O)c3cccnc3)CC2)o1	i	i
NC(=O)Cc1csc(NC(=O)COc2ccc3c(c2)C(=O)CC3)n1	+	i
O=C(NCCc1ccc(Cl)cc1)c1csc(NS(=O)(=O)c2ccccc2)n1	i	i
COc1ccc(S(=O)(=O)N2CCCc3cc(NC(C)=O)ccc32)cc1	i	.
SMILES	GluA2 TARP mod	GIRK2 activator
CC(C)S(=O)(=O)c1cccc(C(=O)Nc2sc3c(c2C(N)=O)CCCC3)c1	i	i
COc1cccc2cc(C(=O)CS(=O)(=O)c3ccccc3)c(=O)oc12	+	.
O=C(Nc1cccc(C(F)(F)F)c1)C1CC(=O)N(c2ccc(F)cc2)C1 (centres undefined)	+	.
O=C(Nc1ccc2c(c1)N(C(=O)C1CC1)CC2)c1ccco1	i	i
CCC(CC)C(=O)N1CCC2(CC1)NC(=O)N(Cc1ccc(Cl)cc1)C2=O	i	i
Cc1ccc(=O)n(CCNC(=O)c2ccc3nsnc3c2)n1	i	i
COc1ccc(SCC(=O)Nc2nc(-c3ccc(OC)cc3)c(C)s2)cc1	i	.
Cc1cc(NC(=O)CSc2nnc(N3CCN(C(=O)Cc4cccs4)CC3)s2)no1	+	i
Cc1ccccc1C(=O)NCC#CCN1CCc2ccccc2C1	i	i
CN(C)c1ccc(N2CCN(C(=O)c3ccc(S(N)(=O)=O)cc3)CC2)nn1	+	i
CCOC(=O)C1CCN(S(C)(=O)=O)CC1	i	i
Cn1c(C(F)(F)F)nn(CCNC(=O)COc2cccc3c2OC(C)(C)C3)c1=O	i	i
CCOc1ccccc1-n1nnc2c(=O)n(Cc3nc(-c4cccc(Cl)c4)no3)cnc21	i	i
Cc1nnsc1C(=O)Nc1ccc2c(c1)N(C(=O)c1ccco1)CC2	+	i
COC(=O)c1ccc(NC(=O)CCCn2nc(-c3ccc(Cl)cc3)ccc2=O)cc1	i	i
Cc1ccccc1NC(=O)c1[nH]cnc1C(=O)Nc1ccc(F)cc1	i	.
Cn1nnc2c(N3CCN(C(=O)Cc4cccc5ccccc45)CC3)ncnc21	i	i
O=C(c1cc2ccccc2o1)N1CCC(CNS(=O)(=O)c2ccc3c(c2)OCCO3)CC1	i	i
COc1ccc(S(=O)(=O)N2CCCc3cc(NC(=O)C(C)(C)C)ccc32)cc1	+	.
CCN(CC)CCSc1ccnc2c1c(=O)n(C)c(=O)n2C	+	i
Cn1nnc2c(N3CCN(C(=O)NC(c4ccccc4)c4ccccc4)CC3)ncnc21	.	i
COC(=O)c1sccc1S(=O)(=O)N(CC(=O)Nc1ccccc1OC)c1ccc(Cl)cc1	+	.
O=C(CN(Cc1ccc(Cl)cc1)S(=O)(=O)c1cccnc1)N1CCN(c2ccccc2)CC1	i	i
CCc1ccc(S(=O)(=O)NCC2CCN(C3CCCC3)CC2)s1	+	i
O=S(=O)(c1cc(-c2nnc(-c3ccc(Br)cc3)o2)ccc1Cl)N1CCCCC1	i	.
SMILES	GluA2 TARP mod	GIRK2 activator
CCC(=O)NCCOc1ccc(-c2cccs2)nn1	i	i
CC(Oc1ccccc1F)C(=O)NCCCn1nc(-c2ccco2)ccc1=O (centres undefined)	+	i
CC(=O)N1CCN(C(=O)c2ccc(S(=O)(=O)NC3CCCC3)cc2)CC1	i	i
COc1ccc(S(=O)(=O)CC(=O)Nc2nc3ccc([N+](=O)[O-])cc3s2)cc1	i	i
O=C(NCC(O)c1ccc(C(F)(F)F)cc1)Nc1cccs1 (centres undefined)	+	.
Cc1ccc(NC(=O)C(=O)NCc2ccccn2)cc1N1CCCC1=O	i	i
c1ccc2c(N3CCOCC3)nnc(N3CCOCC3)c2c1	i	i
Cc1cccc(NC(=O)CC2CCCCN2S(=O)(=O)c2cccs2)c1C (centres undefined)	+	i
COc1ccc(CCNC(=O)CCc2csc3nc(-c4ccc(Cl)cc4)cn23)cc1	i	i
COc1ccc(S(=O)(=O)CC(=O)N2CCN(c3nc4c(C)ccc(Cl)c4s3)CC2)cc1	i	.
COc1ccc(NC(=O)NCC(c2ccccc2Cl)N(C)C)cc1OC (centres undefined)	+	i
N#Cc1ccc(C(=O)N(Cc2ccncc2)c2nc3c(F)cccc3s2)cc1	+	i
COc1ccc(OC)c2sc(N(CCN3CCOCC3)C(=O)c3ccn(C)n3)nc12	i	i
Cc1ccc([N+](=O)[O-])cc1NC(=O)c1ccc(=O)n(Cc2ccccc2)c1	i	i
